Sa RN4220 lethal: growth inhibition of S. aureus RN4220, primary screen, OD600. inhibition, % (test concentration not listed). actives 0.33% (n = 330,000). 16 h; in the data active means inhibition above about 85%;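 further: plate controls were untreated cells for no effect and reference antibiotic for full effect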
Mtb hypoxia rep: PubChem AID 1159583. M. tuberculosis hypoxia-regulated fluorescent reporter, fluorescence. actives 0.1% (n = 300,000). fluorescence inhibition, % (test concentration not listed); in the data active means fluorescence inhibition mostly above about 23%, no sharp cut-off; inactive means mostly below about 17%
PriA SSB inh: inhibitors of Klebsiella pneumoniae PriA binding to SSB C-terminal tail, primary screen, biochemical, AlphaScreen; AlphaScreen SSBct-PriA binding, biotinylated peptide; PriA–SSB C-terminal tail interaction (Klebsiella pneumoniae); inhibition, % at 33 µM; actives 0.6% (n = 430,000); in the data active means inhibition mostly above about 37%, no sharp cut-off; inactive means mostly below about 20%;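 further: plate controls were negative control peptide for no effect and reference peptide for full effect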
Sa ugtP lethal: growth inhibition of ugtP-null S. aureus, primary screen, RN4220 ugtP deletion, OD600. 16 h. growth inhibition, % (concentration not given with the values). actives 0.54% (n = 330,000). AID 1259309, 2017; in the data active means growth inhibition above about 68%;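 further: plate controls were untreated wells for no effect and antibiotic for full effect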
CCHFV vOTU inh: CCHFV vOTU protease inhibitors, primary screen, biochemical, Pep-AMC substrate, fluorescence. Crimean-Congo hemorrhagic fever virus L polyprotein viral ovarian tumor (vOTU) protease …. inhibition, % at 11.5 µM. actives 0.55% (n = 370,000). AID 651958, 2012; in the data active means inhibition above about 30%; further: 0% = vehicle wells with enzyme and 100% = no enzyme wells
Numbers without * were called inactive; x = not tested or not shown. Most compounds without a hit are left out; they make up all but 1.4% or so of the library.

SMILES | Sa RN4220 lethal | Mtb hypoxia rep | PriA SSB inh | Sa ugtP lethal | CCHFV vOTU inh
Cc1sc2cc3c(c(C(=O)c4ccccc4)[n+]2c1C)-c1cccc2cccc-3c12 | 100* | x | 22 | 100* | -11
CCCN1CCCc2cc(CCNC(=O)COc3ccccc3)ccc21 | x | x | 95* | x | x
N#Cc1c(-c2ccccc2)nc(SCC(=O)N2c3ccccc3Sc3ccccc32)[nH]c1=O | -2 | 4 | -1 | 24 | 33*
Cc1ccc(/C=C/C(=O)N2CCN(Cc3ccccc3)CC2)o1 | 6 | 59* | 16 | -3 | 14
O=C(CCc1ccc(Oc2cc([N+](=O)[O-])cc([N+](=O)[O-])c2)cc1)N1CCCCCC1 | 1 | -5 | 39* | 8 | 3
O=C(Nc1nnc(-c2ccccc2Cl)o1)C1CC(=O)N(c2ccccc2)C1 (centres undefined) | x | x | 46* | x | x
CCn1cc(C(=O)O)c(=O)c2cc(F)c(N3CCN(C(=S)NC(=O)c4ccccc4Br)CC3)cc21 | 98* | -8 | -12 | 99* | -13
Cc1ccc(S(=O)(=O)N2C(=O)CCC2C(=O)Nc2ccc3c(c2)OCCO3)cc1 (centres undefined) | -1 | 6 | 96* | 2 | -1
CCn1cc(C(=O)O)c(=O)c2cc(F)c(N3CCN(C(=S)NC(=O)c4ccc(F)c(F)c4)CC3)cc21 | 100* | 9 | -6 | 100* | -15
Cc1ccnc2nc(C(=O)Nc3nc4ccccc4s3)nn12 | 1 | 53* | -2 | 4 | 1
Cc1ccc(C(O)c2ncc(-c3cccc(C(F)(F)F)c3)[nH]2)c(C)c1 (centres undefined) | x | x | x | x | 13
Cc1cc(NC(=O)C2CCN(C(=O)c3ccncc3)CC2)no1 | x | x | -9 | x | x
COc1ccc(C[C@H]2CN3C(=NC[C@@H]3Cc3ccc(O)cc3)N2CCNC(=O)c2ccc(C)c(Br)c2)cc1 | x | x | 42* | x | 9
COc1ccc(C2=CSC(N=Cc3ccc(F)cc3)=NN2)cc1 | -2 | 39* | 5 | -18 | x
O=C(NN=Cc1cccc(Oc2ccccc2)c1)c1ccccc1Br | -3 | 4 | 9 | 99* | x
COc1ccc2[nH]c(C)c(C(=O)CN3CCN(C/C=C/c4ccccc4)CC3)c2c1 | -2 | 8 | 5 | -14 | 31*
COc1ccc(C2NCCc3c2[nH]c2ccccc32)cc1CN1CCc2cc(OC)c(OC)cc2C1C (centres undefined) | 2 | 24 | 44* | 1 | x
CCN(CC)c1ccc2nc3ccc(N)cc3[n+](-c3ccccc3)c2c1 | x | x | 54* | x | 15
Cc1ccc(-n2sc3ccccc3c2=O)cc1 | 100* | 11 | 10 | 100* | 11
COc1ccc(C(C)NC(=O)c2ccc(-n3nncc3C)cc2)cc1 (centres undefined) | x | x | -11 | x | x
Cc1cc(C)nc(SCc2cc(=O)c(OC(=O)c3ccccc3C(F)(F)F)co2)n1 | x | x | -7 | x | x
N#C/C(=C/c1ccccc1Br)C(N)=O | x | x | -14 | x | x
CCC1OC(=O)C(C)C(OC2C[C@@](C)(OC)C(O)C(C)O2)C(C)C(O[C@@H]2OC(C)CC(N(C)C)C2O)[C@](C)(O)CC(C)C(=NOCOCCOC)C(C)C(O)[C@]1(C)O (some centres undefined) | x | x | -5 | x | -5
Cc1nc2nc(C(C)C)[nH]c2cc1N | x | x | -5 | x | x
O=C(CSc1nccn1-c1ccccc1)N1CCc2ccccc21 | 3 | x | 7 | -1 | -9
SMILES | Sa RN4220 lethal | Mtb hypoxia rep | PriA SSB inh | Sa ugtP lethal | CCHFV vOTU inh
O=C(Nc1nnc(C2CC2)s1)c1cc([N+](=O)[O-])ccc1N1CCCCC1 | 89* | -3 | 21 | 77 | 5
COc1ccc2[nH]cc(CCNC(=O)c3ccco3)c2c1 | 3 | 1 | 5 | 4 | -9
O=C(NCc1cnn2ccccc12)c1ccccc1Br | x | x | -6 | x | x
Fc1ccc(C=NN2CCCCC2)c(F)c1 | 5 | 18 | 43* | 7 | x
CC1CCCCCCCCC(=O)OCCN(C(=O)OC(C)(C)C)C(C)CCCCCCCCC(=O)OCCN1C(=O)OC(C)(C)C (centres undefined) | 2 | 2 | x | -5 | x
CC(C)n1c(NCCO)nc2ccccc21 | 3 | 0 | -9 | 0 | -2
CC(C)Cc1nc(N2CCNCC2)c(C#N)c2c1CCC2 | 0 | 16 | -3 | 0 | -7
COCc1nnc(NS(=O)(=O)c2ccc(OC)cc2)s1 | -1 | 5 | -8 | 2 | 7
COc1ccc(N=Nc2ccc(N)nc2N)cc1 | x | x | 11 | x | 7
O=C(O)c1ccc(C=NNC(=S)NCCN2CCOCC2)cc1 | 7 | -2 | -9 | 4 | x
Cc1cc(C)cc(C(=O)Nc2nc(-c3ccccn3)cs2)c1 | x | x | 92* | x | x
CC(CCc1oc2ccc(Cl)cc2c1-c1ccc(C)o1)=NO | -3 | 6 | 32 | 87* | x
O=c1[nH]c2ccc(S(=O)(=O)N3CCN(c4ccccc4F)CC3)cc2s1 | -12 | -5 | -1 | 101* | -2
O=C(NCCc1ccccc1)N1CCC(COCc2ccc(F)cc2)CC1 | x | x | -10 | x | x
O=C(Oc1ccccc1)c1cc2ccccc2o1 | 2 | 9 | -7 | 101* | 1
CCOC(=O)C1CCN(c2c(C(=O)c3ccccc3)cnc3ccc(Cl)cc23)CC1 | 55 | x | 4 | 100* | 9
COc1ccc(C(=O)Nc2nc(-c3ccccn3)cs2)cc1S(=O)(=O)N1CCOCC1 | 3 | 1 | 46* | -9 | 5
Cc1n[nH]c(=O)nc1NN=Cc1ccc(O)c([N+](=O)[O-])c1 | 6 | 16 | -15 | 8 | x
CCOC(=O)N1CCN(c2cc(=O)n(-c3ccc(Cl)cc3)c(=O)[nH]2)CC1 | x | x | -9 | x | x
COC(=O)C1=C(c2ccc(S(C)(=O)=O)cc2)CC2CCC1N2C(=O)NCC1CC1 (centres undefined) | 7 | 2 | x | 1 | x
O=C(CN1C(=O)CCC1=O)Nc1nc(-c2ccccn2)cs1 | 4 | 1 | 51* | 9 | 10
FC(F)(F)c1cc(Cl)c2nc(-c3ccccc3)c(Cc3cccc(Cl)c3)n2c1 | x | x | x | x | 31*
Cc1cc(OC2CCN(C(=O)Cn3cnc4ccccc4c3=O)CC2)cc(=O)o1 | x | x | -2 | x | x
Cc1cc(C)c2sc(N(CC3CCCO3)C(=O)c3ccc4c(c3)CCCC4)nc2c1 (centres undefined) | x | x | -32 | x | x
Cc1ncn(CC(=O)N2CCCC(Cc3nc(C4CC4)no3)C2)c(=O)c1C (centres undefined) | x | x | -3 | x | x
SMILES | Sa RN4220 lethal | Mtb hypoxia rep | PriA SSB inh | Sa ugtP lethal | CCHFV vOTU inh
CC(=O)c1c(C)[nH]c(C(=O)Nc2nc(-c3ccc(Cl)cc3)cs2)c1C | 71 | 15 | -1 | 90* | -1
O=C(Cc1ccc(Cl)cc1)NCCc1c[nH]c2ccccc12 | x | x | 9 | x | -14
CC(NC(=O)c1ccc(F)cc1)c1ccccc1 (centres undefined) | -16 | 56* | -23 | -3 | -9
Cc1ccc(NC(=S)Nc2ccc(OC(F)F)c(Cl)c2)cc1Cl | 75 | 3 | -21 | 67 | -8
O=C1OC(c2ccccc2)(c2ccc3cc(O)ccc3c2)c2ccccc21 (centres undefined) | -18 | 10 | 2 | 93* | 5
CCOc1ccc(OCC(=O)Nc2ccc(OC)cc2)cc1 | 3 | 3 | -19 | 8 | 7

Compound activity (PubChem)
